In ChEMBL document CHEMBL2218924, “A broad activity screen in support of a chemogenomic map for kinase signalling research and drug discovery” (Biochem J, 2013):

Molecular target: Insulin receptor (Homo sapiens) (UniProt P06213)
Details: at 10 µM

Sequence of Insulin receptor (Homo sapiens) (P06213 28-758 limits assumed): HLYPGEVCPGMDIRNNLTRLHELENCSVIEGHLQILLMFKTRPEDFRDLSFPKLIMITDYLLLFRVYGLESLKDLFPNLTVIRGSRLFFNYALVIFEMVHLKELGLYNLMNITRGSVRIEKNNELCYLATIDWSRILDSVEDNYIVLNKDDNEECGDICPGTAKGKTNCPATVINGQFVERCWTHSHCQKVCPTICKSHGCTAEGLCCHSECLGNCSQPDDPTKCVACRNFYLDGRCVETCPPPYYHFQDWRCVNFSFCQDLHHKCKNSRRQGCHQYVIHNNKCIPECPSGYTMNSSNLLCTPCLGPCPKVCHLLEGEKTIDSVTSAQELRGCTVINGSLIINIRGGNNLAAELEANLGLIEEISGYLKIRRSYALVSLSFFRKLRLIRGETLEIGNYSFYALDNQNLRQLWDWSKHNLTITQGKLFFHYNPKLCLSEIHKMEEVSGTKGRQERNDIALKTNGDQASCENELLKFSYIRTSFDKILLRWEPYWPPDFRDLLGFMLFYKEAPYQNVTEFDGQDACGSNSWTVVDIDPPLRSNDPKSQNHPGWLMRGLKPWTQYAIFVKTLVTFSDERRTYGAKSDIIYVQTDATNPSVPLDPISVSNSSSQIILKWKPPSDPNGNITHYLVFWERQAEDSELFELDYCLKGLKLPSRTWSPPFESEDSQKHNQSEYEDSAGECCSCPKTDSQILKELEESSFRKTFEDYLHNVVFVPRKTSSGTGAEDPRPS
Sequence of Insulin receptor (Homo sapiens) (P06213 763-1382 limits assumed): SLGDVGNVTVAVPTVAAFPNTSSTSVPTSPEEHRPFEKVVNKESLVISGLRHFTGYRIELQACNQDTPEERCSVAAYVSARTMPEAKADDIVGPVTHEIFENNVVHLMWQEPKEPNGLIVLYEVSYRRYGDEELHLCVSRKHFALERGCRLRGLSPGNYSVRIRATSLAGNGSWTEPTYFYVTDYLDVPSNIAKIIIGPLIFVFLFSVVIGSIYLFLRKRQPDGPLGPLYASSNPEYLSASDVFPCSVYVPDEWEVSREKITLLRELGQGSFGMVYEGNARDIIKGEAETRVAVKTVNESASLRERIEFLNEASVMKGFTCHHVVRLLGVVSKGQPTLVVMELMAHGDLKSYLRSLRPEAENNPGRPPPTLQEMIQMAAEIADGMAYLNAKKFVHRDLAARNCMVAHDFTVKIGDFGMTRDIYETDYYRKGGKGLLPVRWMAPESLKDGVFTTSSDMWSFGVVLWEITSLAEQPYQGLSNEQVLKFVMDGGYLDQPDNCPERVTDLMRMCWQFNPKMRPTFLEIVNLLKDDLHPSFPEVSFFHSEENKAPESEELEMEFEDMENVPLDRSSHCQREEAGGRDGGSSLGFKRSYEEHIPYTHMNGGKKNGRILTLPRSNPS

| Structure (SMILES) | residual activity [%] |
| --- | --- |
| Cn1cc(/C=C2\C(=O)Nc3ccc(S(N)(=O)=O)cc32)c2ccccc21 | 95 |
| COc1cc2ncnc(Nc3ccc(Oc4ccccc4)cc3)c2cc1OC | 98 |
| O=c1cc(-c2cccc3c2Sc2ccccc2S3)oc(N2CCOCC2)c1 | 136 |
| Oc1ccc(-c2nc(-c3ccc(F)cc3)c(-c3ccncc3)[nH]2)cc1 | 126 |
| O=C1c2ccccc2-[n+]2ccc3c([nH]c4ccccc43)c21 | 93 |
| N#C/C(=C(\N)Sc1ccc(N)cc1)c1ccccc1C(F)(F)F | 102 |
| CN(C)CCCn1cc(C2=C(c3c[nH]c4ccccc34)C(=O)NC2=O)c2ccccc21 | 100 |
| c1ccc(-c2n[nH]cc2-c2ccnc3ccccc23)nc1 | 84 |
| CC(=O)c1ccc(N2CCOCC2)cc1O | 81 |
| N#CC(C#N)=C(N)/C(C#N)=C/c1ccc(O)cc1 | 83 |
| O=C(Nc1cccc(Nc2nccc(Nc3cccc(C(F)(F)F)c3)n2)c1)C1CC1 | 12 |
| N#Cc1cnc2cnc(NCc3cccnc3)cc2c1Nc1ccc(F)c(Cl)c1 | 123 |
| CC(=O)O/N=C1\C(=C2\C(=O)Nc3cc(Br)ccc32)Nc2ccccc21 | 91 |
| Cn1cnc2cc3c(Nc4cccc(Br)c4)ncnc3cc21 | 103 |
| CCC(=O)Nc1ccc2ncnc(Nc3cccc(Br)c3)c2c1 | 79 |
| O=c1c2ccccc2[nH]c(=S)n1CCN1CCC(=C(c2ccc(F)cc2)c2ccc(F)cc2)CC1 | 121 |
| CC[n+]1c(/C=C/N(C)c2ccccc2)n(-c2ccccc2)c2ccc(-c3nc4ccccc4s3)cc21 | 86 |
| O=Nc1c(-c2c(O)[nH]c3ccccc23)[nH]c2ccccc12 | 10 |
